According to the supplement of paper PMC7366291:
Where a name gives a salt, the structure may show the parent alone. ± gives the standard deviation or the standard deviation of the averaged measurements.

Assays:
Details in all cases: 25 µM; exposure: 24-48 hpf
[1] = system: Danio rerio Tg(wt1b:EGFP) embryo, pronephros; test: glomerular separation, fold change vs DMSO control; higher = glomeruli further apart (abnormal)
Outline: (§1)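 Dechorionated Tg(wt1b:EGFP) zebrafish embryos were incubated at 28.5°C from 24 to 48 hpf with 25 μM compound in HEPES-buffered E3 containing 0.5% DMSO and 0.003% PTU. Distances and angles between 16 manually set points on maximum projections of dorsal pronephros images were measured in Fiji, with values over 2 SD from the feature mean excluded. Each feature is a fold change relative to the mean of same-day DMSO-treated embryos.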

[2] = system: Danio rerio Tg(wt1b:EGFP) embryo, pronephros; test: glomerular width (mean of left and right), fold change vs DMSO control; higher = wider glomerulus
Outline: as §1

[3] = system: Danio rerio Tg(wt1b:EGFP) embryo, pronephros; test: fraction of imaged embryos annotated as normal kidney; higher = less nephrotoxic; extreme values may be limits of the assay
Outline: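 Dechorionated Tg(wt1b:EGFP) zebrafish embryos were exposed in 12-well plates to 25 μM compound in 0.5% DMSO, 5 mM HEPES-buffered E3 with 0.003% PTU, from 24 to 48 hpf at 28.5°C. Tricaine-anaesthetised larvae were oriented dorsally in agarose-filled 96-well plates, and pronephroi were imaged by widefield fluorescence (470 nm, 10 z-slices). Each embryo was manually annotated from maximum projections. The read-out is the fraction of embryos per treatment assigned to the normal-kidney category.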

[4] = system: Danio rerio Tg(wt1b:EGFP) embryo, pronephros; test: pronephric angle neck segment to proximal convoluted tubule (mean of left and right), fold change vs DMSO control; higher = larger pronephric angle
Outline: as §1

## CN(C)CC/C=C1/c2ccccc2COc2ccc(CC(=O)O)cc21 [Olopatadine hydrochloride]
[1]
  glomerular separation: 0.914 ± 0.34
[2]
  glomerular width: 0.97 ± 0.013
[3]
  fraction of imaged embryos annotated as normal kidney: 0.833
[4]
  pronephric angle neck segment: 1.03 ± 0.025

## C[C@H]1O[C@@H](O[C@H]2[C@@H](O)C[C@H](O[C@H]3[C@@H](O)C[C@H](O[C@H]4CC[C@@]5(C)[C@H](CC[C@@H]6[C@@H]5C[C@@H](O)[C@]5(C)[C@@H](C7=CC(=O)OC7)CC[C@]65O)C4)O[C@@H]3C)O[C@@H]2C)C[C@H](O)[C@@H]1O [Digoxin]
[1]
  glomerular separation: 1.43 ± 0.52
[2]
  glomerular width: 1.08 ± 0.023
[3]
  fraction of imaged embryos annotated as normal kidney: 0.75
[4]
  pronephric angle neck segment: 0.9342 ± 0.0075

## Cc1ccnc2c1NC(=O)c1cccnc1N2C1CC1 [Nevirapine]
[1]
  glomerular separation: 1.13 ± 0.48
[2]
  glomerular width: 1.02 ± 0.016
[3]
  fraction of imaged embryos annotated as normal kidney: 0.917
[4]
  pronephric angle neck segment: 1.03 ± 0.048

## C[C@H]1[C@H](NC(=O)/C(=N\OC(C)(C)C(=O)O)c2csc(N)n2)C(=O)N1S(=O)(=O)O [Aztreonam]
[1]
  glomerular separation: 0.857 ± 0.2
[2]
  glomerular width: 1.143 ± 0.0015
[3]
  fraction of imaged embryos annotated as normal kidney: 0.917
[4]
  pronephric angle neck segment: 0.9634 ± 0.0095

## COCCOC(=O)C1=C(C)NC(C)=C(C(=O)OC/C=C/c2ccccc2)C1c1cccc([N+](=O)[O-])c1 (configuration not stated) [Cilnidipine]
[1]
  glomerular separation: 3.85 ± 1.1
[2]
  glomerular width: 0.735 ± 0.012
[3]
  fraction of imaged embryos annotated as normal kidney: 0
[4]
  pronephric angle neck segment: 1.248 ± 0.0032

## CC(Oc1c(Cl)cccc1Cl)C1=NCCN1 (configuration not stated) [Lofexidine]
[1]
  glomerular separation: 1.06 ± 0.22
[2]
  glomerular width: 0.9921 ± 0.0057
[3]
  fraction of imaged embryos annotated as normal kidney: 0.833
[4]
  pronephric angle neck segment: 0.96 ± 0.028

## CC[C@]12CCCN3CCc4c(n(c5ccccc45)C(=O)C1)[C@@H]32 [Eburnamonine (-)]
[1]
  glomerular separation: 1.19 ± 0.41
[2]
  glomerular width: 0.922 ± 0.059
[3]
  fraction of imaged embryos annotated as normal kidney: 1
[4]
  pronephric angle neck segment: 1.03 ± 0.017

## C#C[C@]1(O)CC[C@H]2[C@@H]3CCC4=CC(=O)CC[C@@H]4[C@H]3CC[C@@]21CC [Norgestrel-(-)-D]
[1]
  glomerular separation: 0.798 ± 0.23
[2]
  glomerular width: 1.016 ± 0.0075
[3]
  fraction of imaged embryos annotated as normal kidney: 1
[4]
  pronephric angle neck segment: 1.03 ± 0.013
